# An excerpt weighted towards active compounds, which were near 2.6% of everything screened.
# KKLEB cytotox – reduces viability of KKLEB cystic fibrosis airway cells | KKLEB CF airway cells viability, ATPlite luminescence, overnight; active compounds read low; cells stimulated with P. aeruginosa culture filtrate | activity change (cytotoxicity), % at 5 µM | actives 0.36% (n = 360,000) | AID 602141;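 active = corrected activity change at or below -50% at 5 µM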
# Shn3 3UTR inh – reduces Shn3 3'UTR luciferase signal in osteoblasts | Clone20 osteoblast Shn3 3'UTR firefly luciferase, 24 h | inhibition, % at 12.5 µM | actives 0.52% (n = 360,000) | AID 588674;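 active = mean inhibition of at least 75% with every replicate also reaching 75%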
# HIF-2a inh – HIF-2a inhibition | inhibition, % at 18.8 µM | actives 0.72% (n = 360,000) | 786-0 RCC cells HIF-2a reporter, luciferase luminescence, overnight;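 active = inhibition of the luminescence signal of 40% or more relative to plate controls, in a single-dose primary screen at 18.75 µM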
# CF NFkB block – cystic fibrosis NF-kB activation inhibition. KKLEB NF-kB-GFP reporter, PAF-induced, GFP fluorescence overnight. inhibition, % at 5 µM. actives 0.86% (n = 360,000);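 active = at least 50% inhibition at 5 µM, scaled per plate between neutral and stimulator controls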;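 also: PAF is a Pseudomonas aeruginosa culture filtrate used as stimulus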
# Peg3 prom inh – reduces Peg3 promoter-driven luciferase expression in HeLa. HeLa PEG-Prom luciferase reporter, luminescence, overnight. inhibition, % at 20 µM. actives 1.7% (n = 360,000);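 active = inhibition of at least 50% at 20 µM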
# Numbers stand for hits; - = inactive; . = no result given.
SMILES,KKLEB cytotox,Shn3 3UTR inh,HIF-2a inh,CF NFkB block,Peg3 prom inh
Cc1ccc(S(=O)(=O)N2[C@H](C(C)C)[C@H]3[C@H]4C(=O)N(c5ccccc5)C(=O)[C@H]4CC(=O)[C@H]3[C@@H]2c2ccccc2)cc1,-,-,-,-,-
Cc1ccc(-c2cc(C(F)F)n3ncc(C(=O)Nc4c(C)nn(Cc5c(Cl)cccc5Cl)c4C)c3n2)cc1,-64.8,-,-,76.9,-
O=C(N=C1SC2CS(=O)(=O)CC2N1Cc1ccccc1Cl)C1CCCO1 (stereo not drawn),-,-,-,-,-
Cc1ccc(-c2nn(-c3ccccc3)cc2CN(Cc2ccccc2)C(=O)c2ccco2)o1,-,-,-,-,64.6
CC(C)C1N=C2c3ccccc3N=C(SCc3cc(=O)n4cc(Cl)ccc4n3)N2C1=O (stereo not drawn),-,-,-,-,-
CCCSc1cc(N2CCN(C)CC2)nc(-c2ccc(OC)cc2)n1,-,-,-,-,55
CSc1nsc(SCC(=O)Nc2ccc(F)cc2F)n1,-,-,-,-,-
CC(=O)n1c(-c2ccccc2)c(CO)c2ccccc21,-,-,-,-,-
COc1ccc(/C=C/C(=O)Oc2ccc(C)c(C)c2)cc1OC,-,-,-,-,-
CC1(C)Cc2c(sc(NC(=O)c3ccc(C(=O)c4ccccc4)cc3)c2C(N)=O)C(C)(C)N1,-,-,-,-,83
Cc1ccc2c(c1)c1c3n2CCN(C(=O)CN2CCN(C)CC2)C3CCC1 (stereo not drawn),-,-,-,-,-
O=C(CN1C(=O)S/C(=C\c2ccc(-c3cc(C(=O)O)ccc3Cl)o2)C1=O)Nc1ccc2c(c1)OCO2,-,-,-,-,-
C/C(=N\N(Cc1ccccc1)c1ccccc1)c1ccncc1,-57,-,-,58,-
CCC(c1nnnn1CS(=O)(=O)c1ccc(C)cc1)N1CCN(c2nc3ccccc3s2)CC1 (stereo not drawn),-,-,-,-,-
O=C(O)c1ccc(S(=O)(=O)c2ccc3c(c2)C(=O)N(c2ccc(Br)cc2)C3=O)cc1,-,-,-,-,-
Cn1cc(C(=O)N/N=C/c2c(O)ccc3ccccc23)ccc1=O,-,90.6,-,-,-
O=C1/C(=C/c2ccncc2)CCC/C1=C\c1ccncc1,-,-,93.0,86.3,100.9
O=C(Nc1ccc(O)cc1)c1cc2ccccc2c(=O)s1,-,-,-,-,-
COc1ccc(S(=O)(=O)Nc2cc(SCC(=O)O)c(O)c3ccccc23)cc1,-,-,-,78.5,-
CC1CCCN(S(=O)(=O)c2ccc(C(=O)Nc3nnc(C4CC4)o3)cc2)C1 (stereo not drawn),-,-,-,-,-
CCOc1cc(N2CCOCC2)c(OCC)cc1NC(=O)COc1ncnc2ccccc12,-,-,-,-,-
CCc1ccc(C(O)(CC(C)C)C(CN2CCOCC2)c2ccccc2)cc1 (stereo not drawn),-,-,-,-,53.9
CC(C)(C)c1nnc(N/N=C/c2cc(Br)ccc2O)n(N)c1=O,-,86.5,-,-,72.9
O=C1C(Cc2ccccc2)Nc2ncnc(N3CCc4ccccc4C3)c2N1Cc1ccc(Cl)cc1 (stereo not drawn),-,-,-,-,51.0
CSc1ccccc1NC(=O)CSc1nncs1,-,-,-,-,-
SMILES,KKLEB cytotox,Shn3 3UTR inh,HIF-2a inh,CF NFkB block,Peg3 prom inh
Cn1nccc1C(=O)N/N=C/c1c(O)ccc2ccccc12,-,94.2,-,-,-
Cc1ccc(-c2nnc(N3CCC(C)CC3)c3ccccc23)cc1C,-,90.5,-,-,-
O=c1[nH]cc(F)c(=O)n1C1OC(CO)C(O)C1O (stereo not drawn),.,.,-,.,.
OCCN(CCO)c1ccc(C(c2ccccc2Cl)c2ccc(N(CCO)CCO)cc2Cl)c(Cl)c1,-,-,-,-,59.5
CCOC(=O)C1CCN(C2=NC(=O)/C(=C/c3ccc(Cl)cc3)S2)CC1,-,-,-,-,-
O=C(NCCC1=CCCCC1)C(=O)NCc1ccncc1,-,-,-,-,-
COc1ccc(NC(=O)CSc2ncccc2C(=O)OC(C)C)cc1OC,-,86.5,-,-,-
CCOC1=C2CN(S(=O)(=O)c3ccc(C)cc3)[C@H](c3cccc4ccccc34)C[C@H]2C(C#N)(C#N)C(C#N)(C#N)C1,-,-,-,-,51.7
N/C(Cc1ccccc1)=N\OC(=O)c1cccc2ccccc12,-,-,-,-,78.2
